The values that follow come from ChEMBL document CHEMBL4513143, “CO-ADD screening of University of Natural Resources and Life (Austria) compounds”.

In one assay the test system is Klebsiella pneumoniae. The conditions noted are these: Concentration 32 ug.mL-1; ASSAY_TEST Inhibition of Bacterial Growth; detection method Absorption (OD600); MEDIA CAMHB; plate type 384well; NBS; CORNING #3640; time 18 hr.
A further assay deals with Candida albicans. The conditions noted are these: 32 ug/mL.
In the next assay the test system is Cryptococcus neoformans. The conditions noted are these: Concentration 32 ug.mL-1; ASSAY_TEST Inhibition of Fungal Growth; detection method Resazurin; Absorption (OD600-OD570); plate type 384well; NBS; CORNING #3640. (Resazurin is reduced to fluorescent resorufin, in cell work by metabolically active cells.)

Entries with a potency or affinity are not part of this list.

For orientation: Inhibition means the drop in the measured response relative to a control, in per cent. Regarding `[N-]=[N+]=NC[C@H]1OC(O)[C@@H](O)[C@@H]1O` (stereo partly drawn), the Inhibition with Klebsiella pneumoniae was 29.69%; in the assay on Candida albicans it was 3.08%; with Cryptococcus neoformans, -7.43%.
